Data reported in paper PMC7819943, “Rice protein-binding microarrays: a tool to detect cis-acting elements near promoter regions in rice”.
In all, about 39,000 sequences were measured (“fluorescence intensity (a.u.)”: median about 4,300, highest 2% from about 39,000 on). The list comes from a sample in which the highest values are over-represented; it also holds similar and randomly drawn sequences.

These sequences were tested against T1, OsSMF1 (Oryza sativa, UniProt Q6ZLB0 1-436) (assay: protein-binding microarray (RPBM); PBS, 2% BSA, 51.3 ng/ul salmon testes DNA, 50 uM zinc acetate, 200 nM TF, 25 C, 1 h; high values mean tight binding). Conditions: protein: recombinant; tags: N-terminal polyhistidine and DsRed monomer fusion (pET32a); chain copies: 2; label: CyDye5-dUTP incorporated in the synthesized complementary strand; 3' TTTTT single-stranded linker to array surface; dsDNA, one strand shown.
T1 sequence: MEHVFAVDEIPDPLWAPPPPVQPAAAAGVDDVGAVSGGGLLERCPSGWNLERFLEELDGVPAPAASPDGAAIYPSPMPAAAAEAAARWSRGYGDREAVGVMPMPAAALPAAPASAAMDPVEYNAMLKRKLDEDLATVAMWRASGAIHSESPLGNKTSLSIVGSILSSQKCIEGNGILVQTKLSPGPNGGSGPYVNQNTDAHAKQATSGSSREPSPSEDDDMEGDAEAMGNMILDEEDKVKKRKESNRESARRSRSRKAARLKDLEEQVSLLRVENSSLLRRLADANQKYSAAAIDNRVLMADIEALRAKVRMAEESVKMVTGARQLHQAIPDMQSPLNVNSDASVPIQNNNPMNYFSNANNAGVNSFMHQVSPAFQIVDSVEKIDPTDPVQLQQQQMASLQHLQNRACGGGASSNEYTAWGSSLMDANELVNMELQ
How it was run: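 Binding signal is reported as fluorescence intensity per feature (arbitrary units) from an Axon 4000B scanner. Incubation used 200 nM of each Ni–NTA-purified, N-terminally polyhistidine- and DsRed-fused transcription factor from E. coli BL21-CodonPlus on a double-stranded custom Agilent array for 1 h at 25 °C, with 50 µM zinc acetate in the buffer, followed by washing.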
For “TTTTGAGCCTAGTTAGTCCATGATTAGCCATAAATGCTACCGGAGTCACCTAGTGCAG”, the binding signal was 4540 fluorescence intensity (a.u.).
“AAATAATGTGGCCGGACGGGCGGTAGGGTCCTGGCAGCAGCGGAGTCACCTAGTGCAG” was tested, and the binding signal was 28000 fluorescence intensity (a.u.).
With “ATTTCATAAAACTGCACATTCTGGGGTTCAAGTTGCAGAACGGAGTCACCTAGTGCAG” the binding signal was 3170 fluorescence intensity (a.u.).
“TTGGAGGGGAAGCTATCGTGTATCCACTGCGGAGCACGGCCGGAGTCACCTAGTGCAG” was tested, and the binding signal was 3650 fluorescence intensity (a.u.).
“TTATCTCCAATTTAAGCAACCAGAGGAATATATATGCTTGCGGAGTCACCTAGTGCAG” was tested, and the binding signal was 53500 fluorescence intensity (a.u.).
In the case of “TTTTATGTATGTATTCAAATATTTCGATGTGACGGAATTTCGGAGTCACCTAGTGCAG”, the binding signal is reported as 4210 fluorescence intensity (a.u.).
For “TCGATTGGGGATTGGGGATTGGGGATCAGGAGGGATGGGGCGGAGTCACCTAGTGCAG”, the binding signal was 4350 fluorescence intensity (a.u.).
With “CAACACCCAACCCCAATTGGTCGCGGTGGGTCGGACGGACCGGAGTCACCTAGTGCAG” the binding signal was 34900 fluorescence intensity (a.u.).
With “GCTCATAGAGCTACACACTGATGACAAGACATAAGGGAAGCGGAGTCACCTAGTGCAG” the binding signal was 4350 fluorescence intensity (a.u.).
For “AGATGGGAAATAAAGGGTGGTGACATGGCACACTGACATGCGGAGTCACCTAGTGCAG”, the binding signal was 10800 fluorescence intensity (a.u.).
With “AGAAGCGCGCCGAGGAGGCCCGCTCGTTCAACCGCGCCGCCGGAGTCACCTAGTGCAG” the binding signal was 65500 fluorescence intensity (a.u.).
In the case of “AACATGAAAGCTCAAGAGCTCGTGCTGACGGCTGAGAATCCGGAGTCACCTAGTGCAG”, the binding signal is reported as 3150 fluorescence intensity (a.u.).
“TGGTACATGGTGTGCCCTACCGAGCTTAGTCAACCACTTTCGGAGTCACCTAGTGCAG” was tested, and the binding signal was 3230 fluorescence intensity (a.u.).
“CGGAGAGGGAGAAGGAGAGGAGAGGGGCTGATAGGTGGGGCGGAGTCACCTAGTGCAG” was tested, and the binding signal was 3520 fluorescence intensity (a.u.).
“CCTAACCGCCCAGCAGAGGCAAAGTGTGGTCGAAACCTAGCGGAGTCACCTAGTGCAG” was tested, and the binding signal was 49500 fluorescence intensity (a.u.).
With “CTCACTCGCTTGCGCTTCACCTCGCGGCATCGACTTCCTACGGAGTCACCTAGTGCAG” the binding signal was 3630 fluorescence intensity (a.u.).
With “TTTAATTCAAATGCCACCTAAGCACCACGTCAGCGAAACCCGGAGTCACCTAGTGCAG” the binding signal was 42600 fluorescence intensity (a.u.).
“ACACATTCCATATCCTTGGACTAATTCACGAGACGAATCTCGGAGTCACCTAGTGCAG” was tested, and the binding signal was 40900 fluorescence intensity (a.u.).
For “TCCATTTTGGACCGCTGACGAGGACGATAGGAGCGTGAGTCGGAGTCACCTAGTGCAG”, the binding signal was 4710 fluorescence intensity (a.u.).
“GAGCCGCTGATCCGCTGCACGGCGGCGCGGAGCGCGTCGACGGAGTCACCTAGTGCAG” was tested, and the binding signal was 39100 fluorescence intensity (a.u.).
In the case of “TATATTCGTGTCATTTAGATACCATACCACATCCTGCTACCGGAGTCACCTAGTGCAG”, the binding signal is reported as 3240 fluorescence intensity (a.u.).
With “TTATTTCTACTGCCACGTAGGTGCCACGTCAACGCCACGTCGGAGTCACCTAGTGCAG” the binding signal was 37400 fluorescence intensity (a.u.).
With “TATGTACCTTTTCCACAGAACCCTCTACTGTGCCAGGTCACGGAGTCACCTAGTGCAG” the binding signal was 15600 fluorescence intensity (a.u.).
For “TGGATATGCATGCGTACGTACGTAGCTTACCTATAGCTAGCGGAGTCACCTAGTGCAG”, the binding signal was 3500 fluorescence intensity (a.u.).
“CTGCACGTTACTCACGTGGCATCTCCAACTCTACCGCCAACGGAGTCACCTAGTGCAG” was tested, and the binding signal was 7570 fluorescence intensity (a.u.).
With “TCTCTTTCTTTATTTCTTTAAAATATATTTATAGTTGTCTCGGAGTCACCTAGTGCAG” the binding signal was 3490 fluorescence intensity (a.u.).
In the case of “GATCGACGGCGACGCCCCTGGAAGGAGCGGAATAGACCACCGGAGTCACCTAGTGCAG”, the binding signal is reported as 46700 fluorescence intensity (a.u.).
For “TTATTTTAGTGCCACGTAAGCGACACGTCGATGCCACATGCGGAGTCACCTAGTGCAG”, the binding signal was 23000 fluorescence intensity (a.u.).
With “GGCGAGCGCGGCGGAGGAGCGGCGGCGGGCGAGCGCGGCGCGGAGTCACCTAGTGCAG” the binding signal was 8450 fluorescence intensity (a.u.).
With “CTCATCTCAAGCTTTTCTCTCTCTCTCTCTCTTTGCACTACGGAGTCACCTAGTGCAG” the binding signal was 4680 fluorescence intensity (a.u.).
For “TTTATTACACAACGCAACTGGCCAGACTTTAGCGGGTCATCGGAGTCACCTAGTGCAG”, the binding signal was 46000 fluorescence intensity (a.u.).
With “TTGTTCCTTGCTAATATATTGACGTGTAATTCTTTTATGCCGGAGTCACCTAGTGCAG” the binding signal was 9690 fluorescence intensity (a.u.).
“TTGAGCAGCCTCCCTTCCCCGGCGAGCAGCCCCGCCGCCGCGGAGTCACCTAGTGCAG” was tested, and the binding signal was 3720 fluorescence intensity (a.u.).
In the case of “TCCCAAACCCCGCGCCGCCTCTTACCGCTTCGCGTCAGCTCGGAGTCACCTAGTGCAG”, the binding signal is reported as 63900 fluorescence intensity (a.u.).
With “CCTCAGGCCGCCTCTCGTGCTGTACACGTAGGATAGCTACCGGAGTCACCTAGTGCAG” the binding signal was 46200 fluorescence intensity (a.u.).
“CGATATACGTACACATGTGACATGACGTAATTTTACATCCCGGAGTCACCTAGTGCAG” was tested, and the binding signal was 4320 fluorescence intensity (a.u.).
For “CTCATAGTCATAGTTACTGATTTGTTTGCTCATAGTCATACGGAGTCACCTAGTGCAG”, the binding signal was 22700 fluorescence intensity (a.u.).
In the case of “GACCATAAGTGTCCACGTATGCAAAACTCGACCTCCGTTTCGGAGTCACCTAGTGCAG”, the binding signal is reported as 13800 fluorescence intensity (a.u.).
With “TATGACTAATCATGGACTAATTAGGCTCAAAAGATTCGTCCGGAGTCACCTAGTGCAG” the binding signal was 33200 fluorescence intensity (a.u.).
“TCCCGTCTCGGCTCCTTGCGCCATCGTCGACAGGGGAGGGCGGAGTCACCTAGTGCAG” was tested, and the binding signal was 3540 fluorescence intensity (a.u.).
For “TTTTATTTCTACTGCCACGTAGGTGCCACGTCAACGCCACCGGAGTCACCTAGTGCAG”, the binding signal was 49800 fluorescence intensity (a.u.).
For “ATGTTTTCTAGACTAATATACTATTAATCTATCTTTTATCCGGAGTCACCTAGTGCAG”, the binding signal was 36400 fluorescence intensity (a.u.).
For “GCGCACACACACACACAGATATATATATATATATATATATCGGAGTCACCTAGTGCAG”, the binding signal was 4200 fluorescence intensity (a.u.).
In the case of “GCAATCTCATGATTCATGCAGCTTTGTAGCAATGTGTGCTCGGAGTCACCTAGTGCAG”, the binding signal is reported as 3140 fluorescence intensity (a.u.).
In the case of “GACCAAACCTCCAATTAACAAGGTAGTTTAACACACATCACGGAGTCACCTAGTGCAG”, the binding signal is reported as 16100 fluorescence intensity (a.u.).
With “TCAAATCAAATTGCCACGTAAGCGCCACGTCACTGCCACACGGAGTCACCTAGTGCAG” the binding signal was 35200 fluorescence intensity (a.u.).
“CCATGTAAGTGTCACGTCAATGCCACGTGAGACGAAGACCCGGAGTCACCTAGTGCAG” was tested, and the binding signal was 12500 fluorescence intensity (a.u.).
For “CACCCGCCATCGTGGCGGACATTCCAGTATAGGTACGGCACGGAGTCACCTAGTGCAG”, the binding signal was 6150 fluorescence intensity (a.u.).
In the case of “GGCAGCTTGGTGCGGGAGAGAGGCGGCGGCGAAGGGGAGACGGAGTCACCTAGTGCAG”, the binding signal is reported as 41900 fluorescence intensity (a.u.).
In the case of “AAGCGATGGAAGCAGCAGACGTGTCGCACGGGAATTTGAGCGGAGTCACCTAGTGCAG”, the binding signal is reported as 5240 fluorescence intensity (a.u.).
“CCATCTGCGGCGTACTTGCCACTTTTCTTCGATCGGCACCCGGAGTCACCTAGTGCAG” was tested, and the binding signal was 3550 fluorescence intensity (a.u.).
“TTTAGATGGCGGTTTTGGCTGACGTGGCGTCTACGTGACGCGGAGTCACCTAGTGCAG” was tested, and the binding signal was 30700 fluorescence intensity (a.u.).
With “CAGTGTTACATCATCGACCGGTTATCATCTTTGTTTCGATCGGAGTCACCTAGTGCAG” the binding signal was 3580 fluorescence intensity (a.u.).
For “TGCTTCGCCAGTGAATCGCGTGGATATAAATGGGCCTCTCCGGAGTCACCTAGTGCAG”, the binding signal was 3440 fluorescence intensity (a.u.).
